Among the data in PubChem BioAssay AID743060 (The Scripps Research Institute Molecular Screening Center, 2013) are inhibition values, retold here.

The structures appear in SMILES notation.

This experiment can be described thus: inhibitors of T. brucei MetRS aminoacylation, late-stage follow-up, biochemical, radioactivity, round 1 (AID 743060). The settings on record: purified enzyme, radiolabel aminoacylation, scintillation, 2 h; at 10 µM; stronger effect = higher value.

By inhibition is commonly meant the change of the read-out against control, counted positive when it falls. Take `CCN(CC)C(=O)C(=O)c1cn(CC(=O)N2CCCc3ccccc32)c2ccccc12`: the inhibition was -17.2%.
The figure for `O=C(NCc1nc2ccccc2[nH]1)C1=C[C@H](c2ccc(Br)cc2)C[C@H](OCCCCO)O1` is 94.3%.
In the case of `CN(CC(=O)Nc1ccc(Cl)cc1)C(=O)c1ccc(-n2cncn2)c([N+](=O)[O-])c1` it was 92.5%; in that of `CCN(CC)C(=O)C(=O)c1cn(CC(=O)N(CC)c2ccccc2)c2ccccc12`, -7.96%.
In the case of `O=C(Cn1cc(C(=O)C(=O)N2CCOCC2)c2ccccc21)Nc1cccc(C(F)(F)F)c1` it was 100%; in that of `O=C(NNC(=O)c1ccc(-n2cncn2)c([N+](=O)[O-])c1)c1ccc(Cl)cc1`, 73%; in that of `O=C(N/C(=C\c1cccnc1)c1nc2ccccc2[nH]1)c1cccc(Br)c1`, 71.7%.
As to `O=C(Cn1cc(C(=O)c2ccccc2)c2ccccc21)Nc1cccc(C(F)(F)F)c1`, the inhibition was determined as 65.9%.
As to `COc1ccccc1NS(=O)(=O)c1cccc(NC(=O)Nc2ccccc2)c1`, the inhibition is 95.1%.
In the case of `Cn1c(CCNC(=O)c2ccc(Cl)cc2)nc2ccccc21` it was 3.39%.
As to `Oc1c(Cl)cc(Cl)cc1CNc1nc2ccccc2[nH]1`, the inhibition amounted to 98.7%.
In the case of `O=C(NCc1nc2ccccc2[nH]1)C1=C[C@@H](c2csc3ccccc23)C[C@@H](OCCCCO)O1` it was 89.2%.
Consider `CCO[C@@H]1OC(C(=O)NCc2nc3ccccc3[nH]2)=C[C@H](c2ccc(Br)cc2)[C@H]1CCCO`, for which the inhibition is 64%.
`CC(=O)c1c[nH]c(C(=O)NCc2cccc(C(F)(F)F)c2)c1`: the inhibition amounted to 92.7%.
The figure for `Cc1cccc(NC(=O)C2CC(=O)n3c(nc4ccccc43)N2)c1` (stereo not given) is 8.95%; for `COc1ccc(CCN(C(=S)Nc2ccccc2)C2CC(=O)N(c3ccc(Cl)cc3)C2=O)cc1` (stereo not given) it is 99.4%.
In the case of `O=C(NCc1nc2ccccc2[nH]1)C1=C[C@@H](C2CC2)C[C@@H](OCc2ccc(CO)cc2)O1` it was 93.6%; in that of `O=C(Cn1cc(C(=O)C(=O)N2CCOCC2)c2ccccc21)NCc1ccccc1`, 16.7%; in that of `O=C(NCc1nc2ccccc2[nH]1)C1=C[C@H](c2ccccc2)C[C@H](OCc2ccc(CO)cc2)O1`, 61.8%.
In the case of `COc1cccc(NC(=O)C2CC(=O)n3c(nc4ccccc43)N2)c1` (stereo not given) it was 31.5%.
`O=C(NCc1nc2ccccc2[nH]1)C1=C[C@@H](c2ccc(Br)cc2)C[C@@H](OCc2ccc(CO)cc2)O1`: the inhibition is 97.6%.
The figure for `CC(C)c1nc2ccc(C(=O)N(C)CCc3nc4ccc(F)cc4[nH]3)cc2o1` is -7.17%.
In the case of `Cc1[nH]c2ccc(Br)cc2c(=O)c1CN1CCCCCC1` it was 86.6%; in that of `COc1ccccc1NC(=O)Cn1cc(C(=O)C(=O)N2CCOCC2)c2ccccc21`, -13.7%.
The figure for `Cc1ccc(NC(=O)CN(C)C(=O)CCSc2ccc(F)cc2)cc1` is 67.3%; for `O=C(NCc1nc2ccccc2[nH]1)C1=C[C@@H](c2ccc3c(c2)OCO3)C[C@@H](OCCCCO)O1` it is 93.7%.
Regarding `CC(C)OCCCN1CC(=O)N2C(c3cccc([N+](=O)[O-])c3)c3[nH]c4ccccc4c3C[C@H]2C1=O` (stereo not given in full), the inhibition was determined as 93.1%.
The figure for `COCCc1nc2ccc(C(=O)NCCc3nc4ccc(OC)cc4[nH]3)cc2o1` is -2.59%; for `O=C1CC(NCCc2ccccc2)C(=O)N1c1ccc(Br)cc1` (stereo not given) it is -9%.
With `C[C@H](O)[C@@H]1C(=O)N2CCc3c([nH]c4ccccc34)[C@@H]2C[C@@H]1N(C)Cc1ccc2c(c1)OCO2`, the inhibition was 80.4%.
In the case of `COc1ccccc1-n1c(SCC(=O)Nc2ccc(Cl)cc2)nc(O)c(Cc2ccccc2)c1=O` it was 67%; in that of `COc1ccc2[nH]c3nc(SCC(=O)Nc4ccc5c(c4)OCO5)nnc3c2c1`, 65.6%.
For the compound `O=C(Cn1cnc2ccccc21)Nc1cccc([N+](=O)[O-])c1`, the inhibition is 91.9%.
In the case of `CC(=O)N(CCc1ccccc1)C1CC(=O)N(c2ccc(Br)cc2)C1=O` (stereo not given) it was -21.2%; in that of `CC1Cc2ccccc2N1C(=O)Cn1cc(C(=O)C(=O)N2CCOCC2)c2ccccc21` (stereo not given), -14.7%.
